Source: PubChem (National Center for Advancing Translational Sciences (NCATS))
Most compounds without a hit are left out; they make up all but 19% or so of the library.
DT40 TDP1 no CPT: qHTS for Inhibitors of human tyrosyl-DNA phosphodiesterase 1 (TDP1): qHTS in cells in absence of CPT. 420,000 tested, 15% active. Potency, µM (series often up to 46.2 µM), without a hit: at the top dose activity change, negative = growth inhibition, hits mostly inhibitors. DT40 Tdp1-/- hTDP1 cells, no CPT, ATP luminescence, 48 h; further: nearly all actives have a fitted effect of over 55% in size
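Growth of hTDP1-complemented DT40 Tdp1-knockout cells is measured by ATP luminescence after at least 48 hr compound exposure at 37 °C, with DMSO substituting for the 20 nM CPT used in the parallel screen.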
DT40 TDP1 CPT: growth inhibition of DT40 Tdp1-/-;hTDP1 cells with camptothecin (screen for TDP1 inhibitors); chicken DT40 Tdp1-/-;hTDP1 cells + 20 nM CPT, ATP luminescence, 48 h; Potency, µM (top dose mostly 46.2 µM), inactives show at the top dose activity change, negative = growth inhibition, hits mostly inhibitors; 420,000 tested, 12% active; further: nearly all actives have a fitted effect of over 55% in size
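Chicken DT40 Tdp1-/- cells complemented with human TDP1, 400 cells/well, exposed to compounds plus 20 nM camptothecin for at least 48 h at 37 C; viability read as ATP content by CellTiter-Glo luminescence.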
KB-3-1 tox: kills parental KB-3-1 adenocarcinoma cells. KB-3-1 viability, CellTiter-Glo ATP luminescence, 72 h. Potency, µM (doses to about 46.1 µM), hits mostly cytotoxic. 400,000 tested, 1.4% active; further: nearly all actives have a fitted effect of over 60% in size
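Here the drug-naive KB-3-1 line serves as comparator for MDR sub-line selectivity; cells received compound titrations, 72 h at 37 °C, then CellTiter-Glo readout.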
HT1080 IDH1KD tx: toxicity to HT-1080 IDH1 knockdown cells (counter line) | HT-1080 IDH1 knockdown viability, ATP luminescence, 48 h | Potency, µM (top dose mostly 46.1 µM), for the others: at the top dose activity, negative = toxicity, usual class: cytotoxic | 360,000 tested, 2% active;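 further: 0% = DMSO wells and -100% = cell-free medium wells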
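Using the IDH1-knockdown HT-1080 line run in the same batch and compound series as the NT line, viability after 48 h at 37 °C was determined by CellTiter-Glo luminescence and expressed as % activity.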
KB-V1 cytotox: kills drug-selected multidrug resistant KB-V1 cells; KB-V1 MDR cells viability, CellTiter-Glo, 72 h; Potency, µM (top dose mostly 46.1 µM), hits mostly cytotoxic; 400,000 tested, 3.4% active; further: nearly all actives have a fitted effect of over 60% in size
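KB-V1 cells (P-gp-expressing MDR subline of KB-3-1) in phenol-red-free DMEM with 10% FBS were exposed to library compounds over a concentration series for 72 h at 37 degrees C. Viability read by CellTiter-Glo luminescence; concentration-effect curves fitted after normalization.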
HT1080NT lethal: kills 2HG-producing HT-1080-NT fibrosarcoma cells | HT-1080-NT fibrosarcoma viability, CellTiter-Glo ATP luminescence, 48 h | Potency, µM (titrated, usually from 46.1 µM), for the others: at the highest dose activity, negative = less viability, actives largely listed as cytotoxic | 360,000 tested, 1.6% active | AID 686970;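 further: NT is the 2HG producing partner of a matched IDH1 knockdown line; 0% = DMSO-treated cells and -100% = media-only wells without cells; nearly all actives have a fitted effect of over 55% in size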
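Viability by CellTiter-Glo luminescence after 48 h compound exposure at 37C of HT-1080-NT cells (750/well, RPMI, 5% FBS). % activity scaled between DMSO wells and medium-only wells, then curve-fitted and categorized by curve class.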
An asterisk follows results filed as active; i = inactive; ? = inconclusive; / = not tested or not shown; ! = a repeat was not active; [ ] = dose if it differs, or a comment. The call rests on the fitted dose curve; in most records, active means well fitted curve in the direction sought with a large enough effect; inconclusive means small, poorly fitted or top-dose-only effect, or another doubt; inactive means no such curve, though single readings can be large; an effect the other way counts as inactive or inconclusive. Unless noted, on the % scale 0 is the no-effect control and ±100 the full control effect; potency means the concentration at half of the fitted maximal effect.

SMILES	DT40 TDP1 no CPT	DT40 TDP1 CPT	KB-3-1 tox	HT1080 IDH1KD tx	KB-V1 cytotox	HT1080NT lethal
C=C1CCC(=O)C(C)CCC2C1CC2(C)C (centres undefined)	-3.9%	3.4%	/	/	/	/
CCc1nc2ccccc2c(C(=O)OCC(=O)C(C)(C)C)c1C	18.4µM*	?	i	-24.0%	?	-0.4%
COc1ccccc1Nc1cc(C(=O)NC2CCC(C)CC2)c2ccccc2n1 (centres undefined)	-22.1%	3.4%	i	/	i	/
CCCCNC(=O)CCc1c(C)nc2nc(-c3cc(OC)cc(OC)c3)nn2c1C	?	-18.8%	i	-3.2%	i	-4.2%
COC(=O)c1c(C)n(-c2ccc(OC)cc2)c2ccc(O)cc12	13µM*	11.6µM*	?	?	i	?
Cc1cccc(C(=O)NC(=S)NNC(=O)c2ccc(Cl)cc2)c1	?	?	?	8.2µM*	?	?
CCn1c(=O)cc(OCC(=O)NCCC(C)C)c2ccccc21	?	29.1µM*	i	9.5%	i	9.7%
Cc1n[nH]c(C)c1S(=O)(=O)N1CCN(S(=O)(=O)c2cccc(F)c2)CC1	-9.9%	-0.7%	i	5.5%	i	3.5%
CN(CCC#N)c1ccc(/C=C(\C#N)c2ccccn2)cc1	?	?	?	-5.9%	5.17µM*	-2.2%
Cc1nn2c(NC(C)C)c3c(nc2c1-c1ccccc1)CCC3	?	?	i	-2.0%	i	-20.0%
COc1ccc(C2=Nc3ccccc3N(C(=O)c3cccnc3)C2C(=O)NC(C)(C)C)cc1 (centres undefined)	-7.0%	9.2%	i	-2.4%	i	2.9%
COc1ccccc1COCC(O)CN(Cc1ccco1)Cc1ccccc1O (centres undefined)	?	?	i	-19.2%	7.31µM*	0.0%
Cn1cccc1Cc1nnc(SCC(=O)Nc2cccc(F)c2)n1CCc1ccccc1	?	23.1µM*	i	-14.2%	i	-1.1%
O=C(c1ccco1)N1CCCC(N2CCN(c3cccc(C(F)(F)F)c3)CC2)C1 (centres undefined)	20.6µM*	16.4µM*	?	-13.6%	i	-0.1%
CCOc1ccc2nc(N(CCN(C)C)C(=O)/C=C/c3cccs3)sc2c1	23.1µM*	?	?	-5.1%	i	-6.9%
Nc1cccc(Nc2ccccc2)c1	1.5%	0.5%	i	2.6%	i	11.3%
COC(=O)c1ccc(NC(=O)CC2C(=O)N(c3ccc(C)cc3)C(=O)N2CC(C)C)cc1 (centres undefined)	?	?	i	-19.0%	23.1µM*	3.5%
CCCC(CCC)=NNc1ccc(S(=O)(=O)Nc2ccccc2OC)cc1[N+](=O)[O-]	?	?	i	4.1%	11.6µM*	2.8%
Cc1ccc(Sc2ccc(NC(=O)CCl)cc2)cc1C	?	23.1µM*	?	-27.1%	?	-24.3%
CCCNC(=O)C1(C)CCCN(Cc2c(F)cccc2F)C1 (centres undefined)	?	-26.7%	i	0.6%	i	23.5%
Oc1ccc(C(=S)N2CCN(c3cccc(Cl)c3)CC2)cc1	?	?	i	?	i	?
Cc1ccccc1CN(C)C(=O)COC(=O)CSc1ccc([N+](=O)[O-])cc1	-8.6%	6.5%	i	0.6%	i	-0.6%
COc1cc(-c2noc(CCCC(=O)NCc3ccccc3)n2)cc(OC)c1OC	?	-28.9%	i	?	6.51µM*	-20.2%
N#Cc1ccc(-c2nc3ccc(Cl)cn3c2Cc2cccc(Cl)c2)cc1	20.6µM*	?	i	-20.0%	i	-19.1%
CCN(CC)CCN(C(=O)c1cc2c(ccc3ccccc32)oc1=O)c1nc2cc3c(cc2s1)OCCO3	20.6µM*	18.4µM*	?	?	i	?
SMILES	DT40 TDP1 no CPT	DT40 TDP1 CPT	KB-3-1 tox	HT1080 IDH1KD tx	KB-V1 cytotox	HT1080NT lethal
COc1ccc(/C=C2/CCCC(C(=O)C(F)(F)F)=C2O)cc1OC	18.4µM*	23.1µM*	i	-6.5%	i	-5.4%
O=C1CC(N2CCC(O)(c3ccc(Br)cc3)CC2)C(=O)N1c1ccc(Cl)cc1 (centres undefined)	25.9µM*	?	i	-13.2%	?	-5.6%
CCCCN1C(=O)C(CC(=O)NCC2CCCCC2)CC(C(=O)N2CCCCCC2)=C1C (centres undefined)	?	?	/	-0.1%	?	2.8%
Cn1cc(CN2CCN(c3ccc(Cl)cn3)CC2)c(-c2ccccc2F)n1	?	?	i	4.0%	i	3.5%
Cc1ccc(NC(=O)Cn2nnc(C(=O)NCc3ccc4c(c3)OCO4)c2N)cc1Cl	4.6%	-10.8%	/	/	/	/
COc1ccc(/[N+]([O-])=C/c2ccco2)cc1	16.4µM*	14.6µM*	i	7.4%	i	8.1%
Cc1ccc(S(=O)(=O)N[C@@H](CC(C)C)C(=O)NCc2ccco2)cc1	5.3%	0.8%	i	9.1%	14.6µM*	2.9%
CC(C)C(=O)N1CCC1(C)C(=O)Nc1cc(-c2ccccc2)nn1C (centres undefined)	-28.0%	?	i	-0.7%	i	-0.5%
C=CCC1NS(=O)(=O)OCC1NC(=O)OCC(Cl)(Cl)Cl (centres undefined)	11.1%	4.4%	i	-2.0%	i	0.0%
CC1CC(=O)c2ccccc2C1C (centres undefined)	-11.3%	-0.7%	i	5.7%	i	-2.4%
O=c1cnc2cnc(Nc3ccccc3)nc2n1C[C@H]1CCCO1	9.2µM*	8.2µM*	/	/	/	/
Cc1ccccc1Nc1c(-c2ccccn2)nc2c(C)cccn12	?	?	i	-6.4%	?	-19.1%
COc1ccc(N2CC(c3nc(-c4cc(OC)c(OC)c(OC)c4)no3)CC2=O)cc1Cl (centres undefined)	16.4µM*	?	/	/	/	/
COc1ccc(C(=O)C(C)OC(=O)C2CC3CCCC(C2)C3=O)cc1 (centres undefined)	?	?	i	-0.4%	i	12.5%
CC(C)(C)c1cnnn1-c1ccc(C(=O)CCl)cc1	1.84µM*	1.3µM*	?	?	23.1µM*	?
CN1CCN(S(=O)(=O)c2ccc(-c3ccccc3)cc2)CC1	-10.9%	?	i	2.5%	i	3.2%
